# Source: PubChem (several laboratories)
# Gli-Sufu antag = blocks Gli-Sufu signaling in a luciferase reporter; Sufu-KO-LIGHT fibroblasts, Gli luciferase reporter luminescence; inhibition, % at 5 µM; 340,000 tested, 0.74% active;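 active = inhibition above about 55%, limit read from the data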;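 also: 0% = DMSO-treated cells and 100% = wells with medium but no cells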
# esBAF inh = SWI/SNF esBAF complex inhibition; mouse ES cells, Bmi1-luciferase knock-in reporter, 24 h; 100% = twice the neutral-well signal; reporter increase, % at 12.5 µM; 350,000 tested, 2% active; AID 602393; in the data active = activation above about 40%;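 also: 0% = median of the plate's neutral control wells and 100% = double that signal; a rise in the Bmi1 reporter signal indicates esBAF inhibition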
# SMARCA2 activ = activators of SMARCA2 function; MG213 cells, MMTV-luciferase reporter, dexamethasone, overnight; activation, % at 9.1 µM; 370,000 tested, 1% active; in the data active = activation above about 7.8%;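 also: 0% = vehicle wells and 100% = reference activator wells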
# Jurkat NFkB inh = inhibitors of the PMA/ionomycin-induced NF-kB reporter in Jurkat cells | 330,000 tested, 0.53% active | inhibition, % at 4 µM | PMA/ionomycin-induced NF-kB luciferase reporter, luminescence; in the data active = inhibition above about 50%
# 697 NFkB inh = inhibitors of the PMA/ionomycin-induced NF-kB reporter in 697 B cells; 697 B-cell NF-kB luciferase reporter, 16 h; inhibition, % at 4 µM; 330,000 tested, 0.33% active; in the data active = inhibition above about 35%
# Gli antag conf = Gli-SUFU antagonism confirmation, single concentration; inhibition, % at 5 µM; Sufu-KO-LIGHT cells, Gli luciferase reporter, luminescence; shares compounds with Gli-Sufu antag; 2,500 tested, 40% active; AID 602428;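 active = mean inhibition at 5 µM reaching about 45%, limit read from the data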;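 also: plate controls were DMSO-treated cells for no effect and wells lacking cells for full effect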
# SufuKO cytotox = cytotoxicity counter-screen for Gli-SUFU antagonists; Sufu-KO-LIGHT cells cytotoxicity, ATP luminescence; shares compounds with Gli-Sufu antag; cytotoxicity, % at 5 µM; 2,500 tested, 32% active;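 active = mean cytotoxicity at 5 µM above about 25%, limit read from the data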;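 also: cells exposed to compound overnight for roughly 16 to 18 hours; plate controls were DMSO wells with cells for no effect and medium without cells for full effect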
# Wnt3a cs = Wnt3a reporter inhibition counter-screen; shares compounds with Gli-Sufu antag; Wnt-LIGHT cells, Wnt3a-driven luciferase reporter, luminescence; inhibition, % at 6.25 µM; 2,500 tested, 20% active; AID 651995;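 active = mean inhibition above about 25%, limit read from the data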
# Numbers without * were called inactive; · = no result given. Shown are actives, neighbours in structure and some others; about 3.3% of the full set was active somewhere.
SMILES,Gli-Sufu antag,esBAF inh,SMARCA2 activ,Jurkat NFkB inh,697 NFkB inh,Gli antag conf,SufuKO cytotox,Wnt3a cs
NC(=O)c1ccc(N2CCN(S(=O)(=O)c3cccs3)CC2)c([N+](=O)[O-])c1,56.1*,-16.8,-3.9,-16.6,-8.3,65.4*,14.5,35.8*
Cc1[nH]c2ccccc2c1C(=O)C(=O)Nc1ccc2c(c1)OCCO2,-58.6,·,5.0,-51.8,-57.4,·,·,·
CC(=O)N1c2ccc(S(=O)(=O)N3CCC(C(=O)N4CCN(c5ccc(Cl)cc5)CC4)CC3)cc2CC1C (stereo not given),75.7*,-1.9,-2.5,30.1,7.4,73.8*,35.1*,-7.3
CCOCCCNC(=S)N1C2CCC1CC(NC(=O)Nc1ccc(C(=O)OCC)cc1)C2 (stereo not given),69.6*,·,4.8,-5.9,-10.2,9.2,30.5*,-12.3
C[C@H]1CN([C@@H](C)CO)C(=O)c2cc(C#CC3CC3)cnc2O[C@@H]1CN(C)Cc1ccccn1,·,-1.4,·,·,·,·,·,·
CCCC#Cc1cnc2c(c1)C(=O)N([C@@H](C)CO)C[C@@H](C)[C@@H](CN(C)C(=O)Nc1ccccc1OC)O2,·,-7.9,·,·,·,·,·,·
C[C@@H]1CN([C@H](C)CO)C(=O)c2cc(C#CC3(O)CCCC3)cnc2O[C@H]1CN(C)Cc1ccccc1,·,-2.1,·,·,·,·,·,·
Nc1ccc(Br)cc1-c1nc2ccccc2[nH]c1=O,51.7,·,0.7,-21.1,-14.4,68.6*,34.1*,6.7
NC(N)=NC(N)=Nc1ccc(SC(F)(F)F)cc1,67.0*,·,-6.7,6.9,-30.5,71.9*,27.9*,94.4*
CC(=O)Nc1nc(C)c(-c2csc(Nc3ccc(O)cc3)n2)s1,28.6,-11.2,·,0.8,-20.1,·,·,·
COc1ccc(C2(O)CN(c3ccc(C)cc3)C3=[N+]2CCCC3)cc1 (stereo not given),53.6,·,4.1,-8.0,7.3,55.5*,33.0*,-0.3
Cc1cccc(-c2nc(NCCCN(C)C)c3ccccc3n2)c1,55.0*,22.6,-0.8,-15.7,-6.9,21.3,4.5,-48.9
CCOC(=O)c1c(N)sc(C(O)(C(F)(F)F)C(F)(F)F)c1-c1ccc(Cl)cc1,-6.1,-9.8,-4.2,-16.2,-1.1,·,·,·
CC1Cc2cc(S(=O)(=O)N3CCN(c4ccc(Cl)cc4)CC3)ccc2N1C(=O)C1CC1 (stereo not given),-10.8,-8.8,-0.2,29.1,-17.3,·,·,·
COC(=O)C1=C(C)NC2=C(C(=O)c3ccccc32)C1c1cccc(OC)c1 (stereo not given),4.6,·,-4.9,4.3,16.9,·,·,·
Cn1c(=O)c2c(nc(NCCOc3ccc(C(C)(C)C)cc3)n2C)n(C)c1=O,64.4*,-34.7,-1.1,35.2,-28.3,47.4*,8.5,6.7
CO[C@@H]1CN(C)C(=O)c2ccc(NS(=O)(=O)c3cccc(F)c3)cc2OC[C@H](C)NC[C@@H]1C,·,1.0,·,·,·,·,·,·
O=C(Cc1ccc(Cl)cc1)N1CCN(c2ccc(F)cc2)CC1,-10.4,6.0,-1.0,-34.2,-21.7,·,·,·
Nc1nc(=O)n(C2CC(O)C(CO)O2)cc1F (stereo not given),65.7*,·,0.5,·,·,46.5*,17.0,45.2*
C=CCn1c(O)c(N=NC(=S)Nc2ccccc2C)c2cc(S(=O)(=O)N3CCOCC3)ccc21,52.1,3.4,-0.9,15.0,11.6,48.1*,32.0*,-48.9
Cc1c(C(=O)NCC(c2ccco2)N2CCCC2)sc2ccccc12 (stereo not given),3.9,·,1.4,-10.9,-19.2,·,·,·
CN(CCOc1ccc(Cl)cc1)C(=O)c1cccc(S(=O)(=O)N2CCN(c3ccccc3)CC2)c1,50.9,-23.6,-4.1,·,·,57.5*,34.1*,-5.9
CCOC(=O)N1CCN(C(=O)c2cc(COc3ccc4ncccc4c3)on2)CC1,67.1*,-14.1,-7.8,26.1,-0.6,50.9*,22.6,23.2
CC(C)(C)C(=O)Nc1cc2nn(-c3ccccc3)nc2cc1Cl,80.5*,-78.2,-8.4,·,·,86.8*,83.0*,104.5*
CCC(=O)N(C)C[C@H]1Oc2cc(C#CC3CCCC3)ccc2S(=O)(=O)N([C@H](C)CO)C[C@H]1C,·,8.7,·,·,·,·,·,·
SMILES,Gli-Sufu antag,esBAF inh,SMARCA2 activ,Jurkat NFkB inh,697 NFkB inh,Gli antag conf,SufuKO cytotox,Wnt3a cs
CCOc1cc(CN2CCN(CCc3ccccc3)C(CCO)C2)ccc1OC (stereo not given),61.3*,·,-2.3,14.6,6.1,13.9,5.2,-19.2
COc1ccc(CN(C)C[C@@H]2OCCCC[C@@H](C)Oc3ccc(NC(=O)Nc4ccc(C(F)(F)F)cc4)cc3C(=O)N([C@@H](C)CO)C[C@H]2C)cc1,·,-11.0,·,·,·,·,·,·
Cc1noc(C)c1NC(=O)N(C)C[C@H]1Oc2ncc(C#CC(C)C)cc2C(=O)N([C@@H](C)CO)C[C@H]1C,·,-0.3,·,·,·,·,·,·
Cc1cc(N2CCCC2=O)cc(C)c1S(=O)(=O)NCCOc1ccc(C(C)(C)C)cc1,74.8*,·,-6.1,5.9,-43.0,71.8*,43.6*,-1.9
CC(C)c1cn(CC[C@H]2CC[C@@H](NS(=O)(=O)c3ccccc3)[C@@H](CO)O2)nn1,·,3.4,·,·,·,·,·,·
Cc1cc(C(=O)COC(=O)c2cccc(O)c2)c(C)n1C1CC1,99.0*,-35.4,6.0,-133.6,-34.6,6.9,32.8*,64.4*
O=C(c1cn(-c2ccc(Cl)c(Cl)c2)nn1)C1CC1,-1.9,10.3,3.9,-22.4,-17.7,·,·,·
Cn1ncc2c(N3CCN(c4ccccc4F)CC3)ncnc21,-8.4,·,-0.6,-21.3,-17.8,·,·,·
O=C(C[C@@H]1CC[C@@H]2[C@H](COC[C@H](O)CN2S(=O)(=O)c2ccccc2)O1)NCc1ccc2c(c1)OCO2,·,-3.4,·,·,·,·,·,·
COc1ccc(NC(=O)N(C)C[C@@H]2Oc3ccc(NC(=O)Nc4ccc(F)cc4)cc3C(=O)N([C@@H](C)CO)C[C@@H]2C)cc1,·,1.9,·,·,·,·,·,·
COCC(=O)Nc1ccc2c(c1)C(=O)N(C)C[C@H](OC)[C@@H](C)CN(Cc1ccccn1)[C@@H](C)CO2,·,-15.3,·,·,·,·,·,·
CC(C)CNC(=O)c1cc(-c2ccc3c(c2)OCO3)on1,-71.0,2.6,4.5,-98.0,-114.4,·,·,·
Cc1cc(NC(=O)CSc2cc(Cl)ccc2Cl)n(-c2ccccc2)n1,52.5,-6.6,-5.5,12.3,-1.3,22.4,7.0,-4.6
O=C(NCC1CC1)[C@@H]1[C@@H](CO)[C@@H]2Cn3c(ccc(-c4cccnc4)c3=O)[C@H]1N2Cc1nccs1,·,-4.4,·,·,·,·,·,·
COc1ccc(NC(=O)C2CCN(S(=O)(=O)c3ccc(N4CCCC4=O)cc3)CC2)cc1OC,50.4,3.5,1.2,5.9,13.1,16.0,18.7,-47.4
COc1cccc(N(CC(=O)Nc2cccc(C(C)=O)c2)S(C)(=O)=O)c1,77.4*,·,0.3,-11.8,0.5,12.4,16.1,-21.3
O=C(NCc1ccc2c(c1)OCO2)c1cc(-c2ccccc2Cl)on1,34.3,5.5,-1.4,1.4,18.7,·,·,·
